Only some compounds are listed: those with a hit (about 5.7% of all), similar ones and a draw of the others.
DAX1 inh-1: inhibitors of human orphan nuclear receptor DAX1 (NR0B1) | P51843 | HEK293 Gal4-DAX1 luciferase reporter, luminescence | inhibition, % at 6.75 µM | actives 0.99% (n = 340,000);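 active means inhibition above the mean over all tested compounds plus 3 SD, cut at about 4.2% in these data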;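 further: 0% = DAX1-transfected cells with DMSO and 100% = empty-vector control cells with DMSO; inhibition shows as a rise in luminescence from relieved DAX1 repression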
AHR act: activators of human aryl hydrocarbon receptor; P35869; AHR-responsive luciferase reporter cells, luminescence; activation, % at 5 µM; actives 2.5% (n = 320,000); in the data active means activation above about 47%;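 further: 0% = vehicle wells and 100% = reference agonist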
Target sequence (P35869 whole entry, looked up): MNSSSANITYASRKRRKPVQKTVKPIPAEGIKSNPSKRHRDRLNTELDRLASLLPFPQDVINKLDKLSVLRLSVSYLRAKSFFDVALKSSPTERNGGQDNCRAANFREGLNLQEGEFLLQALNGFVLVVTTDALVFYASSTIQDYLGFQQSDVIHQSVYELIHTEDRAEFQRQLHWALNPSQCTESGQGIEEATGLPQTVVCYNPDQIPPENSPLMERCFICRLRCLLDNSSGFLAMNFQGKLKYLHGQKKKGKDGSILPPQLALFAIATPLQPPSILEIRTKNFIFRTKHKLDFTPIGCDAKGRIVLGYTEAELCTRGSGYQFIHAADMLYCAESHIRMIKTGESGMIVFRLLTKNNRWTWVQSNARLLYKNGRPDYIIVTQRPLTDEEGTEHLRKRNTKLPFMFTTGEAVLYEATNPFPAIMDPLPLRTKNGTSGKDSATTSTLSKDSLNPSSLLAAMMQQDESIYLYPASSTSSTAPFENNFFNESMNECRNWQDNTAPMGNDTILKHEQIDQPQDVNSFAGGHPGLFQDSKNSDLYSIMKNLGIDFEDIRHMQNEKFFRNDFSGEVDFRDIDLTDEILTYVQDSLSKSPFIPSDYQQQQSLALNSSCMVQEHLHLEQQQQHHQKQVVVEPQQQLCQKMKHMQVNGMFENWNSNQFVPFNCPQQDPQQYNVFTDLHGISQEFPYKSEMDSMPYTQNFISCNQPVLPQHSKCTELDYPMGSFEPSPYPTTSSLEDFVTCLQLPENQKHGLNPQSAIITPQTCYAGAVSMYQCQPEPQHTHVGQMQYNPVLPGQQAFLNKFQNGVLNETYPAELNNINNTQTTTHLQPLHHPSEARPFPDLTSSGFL
DAX1 inh-2: inhibitors of DAX1 repression of SF-1 activated StAR promoter. HEK293T StAR-luciferase reporter, SF-1/DAX-1 repression relief. inhibition, % at 6.8 µM. actives 1.1% (n = 370,000);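 active means inhibition above the mean over all tested compounds plus 3 SD, cut at about 3.6% in these data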;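 further: 0% = DAX-1 cells with DMSO and 100% = cells lacking DAX-1 with DMSO; higher inhibition means more luminescence from relief of DAX-1 repression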
ssDAF-12 act: activators of S. stercoralis DAF-12 nuclear receptor. HEK293 ssDAF-12/GRIP1 lit1-tk-luc reporter, luminescence; % of 3 µM dafachronic acid response. activation, % at 6.8 µM. actives 1% (n = 370,000). AID 652126;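 active means activation above the mean over all tested compounds plus 3 SD, cut at about 0.9% in these data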;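 further: 0% = DMSO-only wells and 100% = 3 µM delta7-dafachronic acid wells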
hgDAF12 agonist: agonists of H. glycines DAF-12 nuclear receptor; HEK293 GAL4-hgDAF12 UAS-luciferase reporter, agonist luminescence; normalized to butyrate control; activation, % at 6.8 µM; actives 1.8% (n = 370,000); AID 687014;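 active means activation above a cutoff set at the mean of all screened compounds plus 3 SD, cut at about 10% in these data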;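 further: 0% = DMSO wells and 100% = sodium butyrate wells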
hcDAF12 agonist: activates DAF-12 receptor from parasite H. contortus; activation, % at 6.8 µM; HEK293 hcDAF-12 lit1-tk-luc reporter, luminescence; 0% DMSO, 100% Δ7-dafachronic acid; actives 1.4% (n = 370,000);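 active means activation above the mean of all tested compounds plus 3 SD, cut at about 5.5% in these data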;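 further: 100% = response to 3 µM Δ7-dafachronic acid high control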
Active calls of the source: *; / = not tested or not shown.

SMILES	DAX1 inh-1	AHR act	DAX1 inh-2	ssDAF-12 act	hgDAF12 agonist	hcDAF12 agonist
CC(NC(=O)C1CCC(CNS(=O)(=O)c2ccccc2)CC1)c1ccccc1 (configuration not stated)	0	-2	-1	-1	-1	-1
COC(=O)c1nnn(-c2nonc2N)c1CN1CCCC1	4.4*	1	0	-1	2	-1
CCc1noc(C)c1C(=O)Nc1nc2ccc(F)cc2s1	1	52*	3.9*	0	10	3
CC(C)S(=O)(=O)c1csc(C(=O)NN)c1Cl	/	5	1	-1	-1	1
O=C(N/N=C/c1cccs1)c1ccccn1	2	3	3	0	12*	5
CCCc1c(C(=O)N/N=C(\C)c2cccnc2)nnn1-c1nonc1N	-1	/	0	-2	1	-1
COc1ccc(-c2cc(C3CC3)nc3sc(C#N)c(N)c23)cc1	0	-2	-1	-2	3	-2
Nc1nnc(Cc2c[nH]c3ccccc23)s1	0	39	-1	1	3	5.7*
Cc1ccc(-c2csc(NC(=O)Cc3ccc(F)cc3)n2)o1	0	5	0	-2	1	2
C/C(=N\NC(=O)c1ccn(C)n1)c1ccc(NC(=O)C2CCCC2)cc1	6.6*	14	1	0	6	1
CCOc1cc(C(=O)O)cc(Cl)c1OCC#N	0	2	0	-1	-1	-1
COc1ccc(C2/C=C\CN(C(=O)OCC3c4ccccc4-c4ccccc43)CC(=O)N2Cc2cccc(F)c2)cc1 (configuration not stated)	-1	/	3.7*	-2	-1	-1
NC(=O)c1ccccc1NC(=O)c1ccc2c(c1)OCO2	2	39	1	0	11*	2
O=C(NNC(=O)C12CC3CC(CC(Cl)(C3)C1)C2)c1csc(N2CCOCC2)n1	0	-3	2	-1	0	0
Cc1cc(NC(=O)CSc2nc(-c3ccco3)cc(C(F)(F)F)n2)n(-c2ccccc2)n1	-1	-1	-1	-1	2	-1
C/C(=N/NC(=O)CNc1ccc(Cl)cc1C)c1ccc(C)cc1	0	26	0	-2	0	0
C/C=C/c1ccc(OCC(=O)OCC)c(OC)c1	1	-3	2	-1	-2	-1
Cn1c(CC2C(=O)Nc3ccc(Br)cc32)nc2ccccc2c1=O (configuration not stated)	-1	50*	-1	-1	0	3
COc1ccc(OCC(=O)Nc2c(Cl)ccc3nsnc23)cc1	1	/	-1	-1	0	6.2*
Cc1nc(-c2cccc(NC(=O)c3ccc(-n4nccc4C)cc3)c2)cs1	-2	2	-3	-2	0	-2
Cc1cccc(C(=O)OCC(=O)N2CCCCCC2)c1O	4.5*	1	2	0	2	5
N/C(=N\OCc1ccccc1)c1nonc1N	1	19	2	-1	11*	2
CN(C)c1ccc(-c2[nH][nH]c(=O)c2NC(=O)c2ccccn2)cc1	/	/	-4	-2	-2	-2
COc1cccc(C(=O)Nc2ccc(N(C)C)cc2)c1OC	1	38	3	0	12*	2
O=C(O)CSc1nnc(COc2cccc3ccccc23)n1Cc1ccccc1	0	0	0	-2	0	2
SMILES	DAX1 inh-1	AHR act	DAX1 inh-2	ssDAF-12 act	hgDAF12 agonist	hcDAF12 agonist
Cc1cc2n(n1)C(c1ccccc1)Nc1ccccc1-2 (configuration not stated)	0	23	0	-2	-1	-2
NNc1nc2c(F)cccc2s1	2	67*	1	0	4	6
Cc1cc(C)n(-c2nc3ccccc3c(=O)n2OCc2ccc(F)cc2)n1	0	54*	-1	0	1	2
COc1ccccc1/C=C/C(=O)c1ccc(Cl)cc1	-1	91*	-1	-1	4	-1
Cc1ccc(Nc2nnc(SCC(=O)Nc3ccccc3[N+](=O)[O-])s2)cc1	-2	4	-1	-1	-1	-1
Cc1nn(-c2ccccc2)c(N)c1N=Nc1ccccc1	1	18	1	0	10	4

Source: PubChem (The Scripps Research Institute Molecular Screening Center)
